Experimental data taken from PubChem BioAssay AID687016 (The Scripps Research Institute Molecular Screening Center, 2013).
Values joined by “and” are separate entries in the source; they are usually repeats but may differ in a detail not shown here. Equal entries are not always repeated. About 2,800 (0.76%) of roughly 370,000 compounds were called active. No stated cut-off is given here; in the data, active means inhibition above about 21%; inactive means the rest. The list comes from a sample in which actives are over-represented; it also holds similar structures and randomly drawn compounds. Some structures have more than one record in an assay (separate samples or runs), and their calls can disagree.

target: E3 ubiquitin-protein ligase UHRF1 (Homo sapiens) (UniProt Q96T88); assay: UHRF1 methylated DNA binding inhibitors, primary screen, counter-screen for MBD2 inhibitor project, biochemical, TR-FRET, human UHRF1, single concentration (AID 687016); settings: UHRF1 binding to methylated oligo, at 4.4 µM, stronger effect = higher value;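 further: UHRF1 SRA domain binding a hemimethylated CpG hairpin DNA probe; 0% = median of test compound wells and 100% = reference inhibitor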
Sequence (Q96T88 whole entry, looked up, the tested form may be a part): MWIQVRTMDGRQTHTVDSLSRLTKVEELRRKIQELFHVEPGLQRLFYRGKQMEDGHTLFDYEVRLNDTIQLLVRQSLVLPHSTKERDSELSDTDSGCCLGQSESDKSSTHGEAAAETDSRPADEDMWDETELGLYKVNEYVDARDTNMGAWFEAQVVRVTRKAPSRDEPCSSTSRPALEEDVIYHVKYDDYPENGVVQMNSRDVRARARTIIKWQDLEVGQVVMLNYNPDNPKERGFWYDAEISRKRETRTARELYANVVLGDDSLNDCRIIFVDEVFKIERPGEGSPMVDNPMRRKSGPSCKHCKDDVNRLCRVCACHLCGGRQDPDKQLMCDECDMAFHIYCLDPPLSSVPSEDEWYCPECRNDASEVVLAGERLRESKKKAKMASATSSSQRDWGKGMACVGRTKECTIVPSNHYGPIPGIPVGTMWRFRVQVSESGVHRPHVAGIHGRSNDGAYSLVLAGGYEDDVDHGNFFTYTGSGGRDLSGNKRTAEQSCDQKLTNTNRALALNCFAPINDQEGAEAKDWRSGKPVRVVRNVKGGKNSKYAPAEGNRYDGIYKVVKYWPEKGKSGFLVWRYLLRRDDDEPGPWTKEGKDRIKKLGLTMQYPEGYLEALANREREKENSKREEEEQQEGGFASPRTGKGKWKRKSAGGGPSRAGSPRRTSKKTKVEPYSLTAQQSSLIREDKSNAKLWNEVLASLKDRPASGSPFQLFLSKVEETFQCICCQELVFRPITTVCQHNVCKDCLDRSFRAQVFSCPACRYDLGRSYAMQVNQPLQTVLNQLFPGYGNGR

How did the inhibition turn out when `COc1ccc(Cn2cc(COC(=O)N(C)Cc3ccccc3)nn2)cc1` was run?
Its inhibition is 1.11% (inactive).

Which inhibition does the source give for `O=C(CN1CCCc2ccccc21)NCc1ccc(F)cc1` here?
Its inhibition is -2.07% (inactive).

How did the inhibition turn out when `CCOCCOC(=O)C1=C(C)NC(=O)NC1c1ccc2c(c1)OCO2` (configuration not stated) was run?
Its inhibition is 31.3% (active).

How did the inhibition turn out when `Cc1ccc2nc3c(cc(C(=O)NCCc4ccccc4)c(=N)n3CC3CCCO3)c(=O)n2c1` (configuration not stated) was run?
Its inhibition is -6.46% (inactive).

Which inhibition does the source give for `COc1ccc(-n2c(C)cc(C(=O)CSc3nnc(-c4cccs4)o3)c2C)cc1` here?
Its inhibition is 23.6% (active).

`COc1ccccc1Cc1c(-c2ccc(F)cc2)nc2ccc(C)cn12` was tested. Which inhibition did it give?
The inhibition was 11.5% (inactive).

How did the inhibition turn out when `O=C(CSc1nc2ccccc2n1Cc1ccccc1Cl)N/N=C\c1c[nH]c2ccccc12` was run?
Its inhibition is -1.5% (inactive).

For `CCC(O)C1CCN(Cc2cn(-c3ccc(OC)cc3)nc2-c2cccc(F)c2)CC1` (configuration not stated), which inhibition is on record?
Its inhibition is 0.5% (inactive).

How did the inhibition turn out when `COCCN(C(=O)c1ccco1)c1nnc(-c2ccc(OC)cc2)s1` was run?
Its inhibition is -1.02% (inactive).

Which inhibition does the source give for `O=C(CSc1nnc(-c2cccc(Cl)c2)n1Cc1ccco1)Nc1ccc(OCc2ccccc2)cc1` here?
The inhibition was -1.67% (inactive).

With `O=C(CCNC(=O)c1ccc([N+](=O)[O-])cc1)NC1CCCCC1` as the compound, how does the inhibition read?
The inhibition was -0.33% (inactive).

For `COC(=O)[C@H](C(C)C)N1CCc2nnn(Cc3ccc(C)cc3)c2-c2ccccc2S1(=O)=O`, which inhibition is on record?
Its inhibition is -0.67% (inactive).

How did the inhibition turn out when `COC(=O)c1ccc2nc(-c3cccc(Br)c3)c(Cc3ccc(OC)cc3C)n2c1` was run?
The inhibition was 21.5% (active).

Which inhibition does the source give for `CCCCn1c(N)c(N(CC(C)C)C(=O)c2ccc(Br)o2)c(=O)[nH]c1=O` here?
Its inhibition is 0.08% (inactive).

With `COC(=O)CN1C(=O)N/C(=C/c2ccc(OC)c(C)c2OC)C1=O` as the compound, how does the inhibition read?
The inhibition was -4.91% (inactive).

`CCCCC(=O)N[C@@H]1CC[C@@]23CCCN2C(=O)CCC[C@H]3[C@H]1C` was tested. Which inhibition did it give?
The inhibition was -2.76% (inactive).

For `COC(=O)c1cccc(Cn2ccc3ccc(-c4ccc5ccn(C(=O)C6CCCCC6)c5c4)cc32)c1`, which inhibition is on record?
The inhibition was -1.71% (inactive).

Which inhibition does the source give for `CC(C)N(C(=O)Cn1cc(S(=O)(=O)CC(=O)N2CCOCC2)c2ccccc21)C(C)C` here?
Its inhibition is 0.05% (inactive).

Which inhibition does the source give for `C[C@@H]1CN([C@@H](C)CO)S(=O)(=O)c2ccc(C#Cc3cccc(F)c3)cc2O[C@H]1CN(C)S(=O)(=O)c1cn(C)cn1` here?
The inhibition was 21.5% (active).

With `O=C(CSc1nc2ccccc2s1)NN=Cc1ccc(O)cc1O` as the compound, how does the inhibition read?
Its inhibition is -4.05% (inactive).

With `Cc1cc(C)c2nc3nc(C)cc(C)c3c(N)c2c1` as the compound, how does the inhibition read?
The inhibition was 26.9% (active).

For `Cc1cc(C)cc(OCC(=O)NCc2cc(C)nc3ccccc23)c1`, which inhibition is on record?
The inhibition was 37.5% (active).

Which inhibition does the source give for `COC(=O)c1ccc(NC(=S)NN2CCOCC2)cc1` here?
Its inhibition is -1.42% (inactive).

For `O=C(Cn1cnc2c(nnn2Cc2ccc(F)cc2)c1=O)NCc1ccc2c(c1)OCO2`, which inhibition is on record?
Its inhibition is 21.8% (active).

`COC(=O)C1CN(CC(C)C)CCS(=O)(=O)N1Cc1ccc(F)cc1` (configuration not stated) was tested. Which inhibition did it give?
The inhibition was 0.32% (inactive).

For `C=CCN(C)CC#Cc1ccccc1`, which inhibition is on record?
The inhibition was 1.63% (inactive).

Which inhibition does the source give for `O=C(NC1CCCC1)C1CSCCS(=O)(=O)N1Cc1ccccc1` (configuration not stated) here?
The inhibition was -0.6% (inactive).

`O=C(Nc1ccccc1)N1CCN(Cc2nc3ccccc3c(=O)[nH]2)CC1` was tested. Which inhibition did it give?
The inhibition was 0.95% (inactive).

How did the inhibition turn out when `C[C@H]1Cn2cnc(C(=O)N[C@H](C)c3ccccc3)c2C(=O)N1` was run?
The inhibition was 11.2% (inactive).

Which inhibition does the source give for `O=S(=O)(c1ccccc1)N1CCC(c2nc3ccccc3o2)CC1` here?
The inhibition was -2.1% (inactive).

With `O=C(c1ccncc1)N1CC[C@H]2[C@H](CCCN2Cc2ccc(F)cc2)C1` as the compound, how does the inhibition read?
The inhibition was -0.99% (inactive).

How did the inhibition turn out when `CSc1ccc(C=Nn2c(-c3ccc(F)cc3)n[nH]c2=S)cc1` was run?
Its inhibition is -0.35% (inactive).

`O=C(Cn1c[n+](CC(=O)c2ccc([N+](=O)[O-])cc2)cn1)c1ccc([N+](=O)[O-])cc1` was tested. Which inhibition did it give?
Its inhibition is 50.5% (active) and -2.04% (inactive).

For `CSc1nccc(NC(=O)c2ccc(C(C)(C)C)cc2)n1`, which inhibition is on record?
The inhibition was 5.85% (inactive).

With `COC(=O)[C@]12C[C@H](CC(=O)NCc3ccccc3)C(=O)N(Cc3ccccc3)C1=C[C@H](COCc1ccccc1)O[C@@H]2C` as the compound, how does the inhibition read?
The inhibition was 3.31% (inactive).

How did the inhibition turn out when `CCCCC(=O)Nc1ccc(C(=O)NCCCn2ccnc2)cc1` was run?
The inhibition was -2.85% (inactive).

Which inhibition does the source give for `CCCC[C@H](C(=O)N(CC)c1ccccc1)[C@@H](O)c1ccc2ccccc2c1` here?
Its inhibition is -2.02% (inactive).

With `Oc1ccc(N2CCN(C(=S)NCc3ccccc3)CC2)cc1` as the compound, how does the inhibition read?
Its inhibition is 40.4% (active).

Which inhibition does the source give for `Cc1ccc(-c2nc3ccc(Br)cn3c2Cc2ccccc2C(F)(F)F)cc1` here?
Its inhibition is 2.47% (inactive).

For `COc1ccc(C2NC(=O)N(C)C(C)=C2[N+](=O)[O-])cc1` (configuration not stated), which inhibition is on record?
Its inhibition is 0.56% (inactive).

`Cc1noc(C)c1NC(=O)Nc1cccc2c1O[C@H](CN(C)C(=O)Nc1ccccc1)[C@@H](C)CN([C@H](C)CO)C2=O` was tested. Which inhibition did it give?
The inhibition was -2.78% (inactive).

Which inhibition does the source give for `O=C(Nc1cc(F)cc(F)c1)OC1CCC12CCC(c1ccccc1)CC2` (configuration not stated) here?
The inhibition was -0.77% (inactive).

How did the inhibition turn out when `COC(=O)[C@]12C[C@H](CC(=O)NCc3ccccc3)C(=O)N(CCC3=CCCCC3)C1=C[C@H](C(C)C)O[C@@H]2C1CC1` was run?
The inhibition was 3.6% (inactive).

How did the inhibition turn out when `COC(=O)C(C)Oc1ccc2c(-c3cccc([N+](=O)[O-])c3)cc(=O)oc2c1` (configuration not stated) was run?
The inhibition was -2.28% (inactive).

`COC(CNC(=O)[C@H](Cc1ccccc1)NC1(C(=O)NC2CCCCC2)CCCCC1)OC` was tested. Which inhibition did it give?
The inhibition was -1.65% (inactive).

How did the inhibition turn out when `CCS(=O)(=O)Nc1cc(C(=O)OC)ccc1C(=O)OC` was run?
Its inhibition is -4.74% (inactive).

How did the inhibition turn out when `CCOc1ccc(NC(=O)c2ccc(CSc3nnnn3C)cc2)cc1` was run?
Its inhibition is -0.48% (inactive).

With `COc1ccc(C(=O)N2CCC(C(=O)Nc3cccc(C)c3)CC2)cc1OC` as the compound, how does the inhibition read?
The inhibition was -2.09% (inactive).

Which inhibition does the source give for `COc1ccc(-n2c(SCC(=O)NC3CCCC3)nnc2-c2ccncc2)cc1` here?
Its inhibition is 0.14% (inactive).

For `CC(CCN1CCC(C(O)(c2ccccc2)c2ccccc2)CC1)Oc1ccc(Cl)cc1` (configuration not stated), which inhibition is on record?
Its inhibition is 1.4% (inactive).

With `CC1(C)C(=O)Nc2ccccc2N1C(=O)COC(=O)Cn1cnc2ccccc2c1=O` as the compound, how does the inhibition read?
Its inhibition is 1.64% (inactive).

Which inhibition does the source give for `Cc1ccc(Cc2cnc(N)s2)o1` here?
The inhibition was 53.9% (active).
